Our source for the INHIBITION values is ChEMBL document CHEMBL4513216, “Probing the Open Global Health Chemical Diversity Library for Multistage-Active Starting Points for Next-Generation Antimalarials” (ACS Infect Dis, 2020).

Out of some 69,000 compounds screened, about 8,600 (12%) showed an effect of 50% or more. Only a selection was taken, and strong results are over-represented in it overall.

The assay has as its system Plasmodium berghei. In words: Screen against P. berghei liver stage (PbLuc), transformed with Luciferase, at 10uM. Format: functional, HepG2. The following applies: tested at 10 uM.
In the case of `c1ccc(CN2CCOCC3(CCN(C4CCOCC4)C3)C2)cc1` (stereo not drawn), the INHIBITION amounted to 50%. To `Cc1nc(C)n(CC2CN(Cc3nccs3)Cc3nccn3C2)n1` (stereo not drawn) belongs 8.03%. Regarding `CCOc1cc(C(=O)n2cccn2)cc(OCC)c1OCC`, the INHIBITION worked out at -30.6%.

Turning to `O=c1cnc2ccccc2n1CCCn1cccn1`, the INHIBITION is recorded as 44.5%. To `COc1ccc(CC(=O)N2CC[C@@H]3CN(C)S(=O)(=O)[C@@H]3CC2)cc1` belongs 37.5%; to `CCC[C@H]1CN(c2nc(CO)cs2)C[C@@H]1NC(=O)C1(COC)CC1`, 69.7%; to `c1cc(-c2cncc(C3CCNCC3)n2)n[nH]1`, 35%. To `Cc1ccc(O)c(CNC2CCCN(Cc3noc(C4CC4)n3)C2)n1` (stereo not drawn) belongs 15.3%. Take `CN(Cc1ccc(Cl)s1)C(=O)COc1cccc(C(N)=O)c1`: the INHIBITION is reported as -19%. As for `Cc1nccn1CCC1CCN(C(C)C)CC1`, the figure is 38.8%; as for `O=c1c(-c2ccnc(N3CCCC[C@@H]3CO)n2)cnc2sccn12`, 35.2%.

For the molecule `O=C1CN(C(=O)c2cc3ccc(Br)cc3[nH]2)CCN1`, the INHIBITION is -56.7%. To `CCC(C(=O)N1CCN(C(=O)N2CCOCC2)CC1)n1cccn1` (stereo not drawn) belongs 33%. As for `c1ccc(NCc2ccc(Cn3ccnc3)cc2)nc1`, the figure is 6.7%; as for `CC(C)OCc1ccc(CNc2cncc(-n3cccn3)n2)cc1`, 80.6%.

As to `CCN1CCC(c2nc3ccc(NC4CCC4)cn3n2)CC1`, the INHIBITION is 46.6%. To `OC[C@H]1CCCN1c1nccc(-c2cncnc2C2CCCCC2)n1` belongs 64.9%; to `Cc1nc(CN2CCCC(Nc3ncnc4ccccc34)C2)no1` (stereo not drawn), 90.2%; to `Cc1nc(Cn2c3c(ccc2=O)CC(NC(C)C)CC3)cs1` (stereo not drawn), 13.6%. To `COc1cccc(N2CCN(Cc3ncc[nH]3)CC2=O)c1` belongs -26.5%. For the molecule `CC(C)N1CCC(NCc2cccnc2N(C)Cc2ccccc2)CC1`, the INHIBITION is on record as 37.8%.

For the molecule `CC(NCc1cccnc1)c1cc2c(cc1Br)OCCO2` (stereo not drawn), the INHIBITION stood at 15%. For `O=S(=O)(N[C@H]1CC[C@H]1NC1Cc2ccccc2C1)c1cccnc1`, the INHIBITION was found to be 68.3%. As for `CCOC1CCN(C(=O)c2csc(S(N)(=O)=O)c2)CC1`, the figure is 62.4%; as for `Cc1nc(C)n(C2CCCN(C(=O)CCn3ccnn3)C2)n1` (stereo not drawn), -10.3%. To `CN1C(=O)CN(C(=O)c2ccc(=O)n(C)c2)c2ccccc21` belongs 60.5%; to `COc1cc(C(=O)NS(=O)(=O)c2ccc(C#N)cc2)ccc1C`, 15.5%; to `CNc1nc2c(s1)C(=O)CN(C(=O)NCc1ccccc1)C2`, 42.9%. As for `CC(Cn1cnc2cn(C)nc2c1=O)Oc1cccnc1` (stereo not drawn), the figure is 52.6%; as for `CCN(Cc1noc(CC(C)C)n1)Cc1ncccc1C(=O)O`, 35.9%; as for `O=C(c1cc(C2CC2)no1)N1C[C@@H]2CC[C@H]1CN(Cc1ccccn1)C2`, 5.87%. Regarding `COc1ccc(COCC(=O)N2CCC(c3nncn3C)CC2)cc1`, the INHIBITION is 39.2%. Take `CSCCc1c(-c2ccccc2)ncn1CC(C)(C)N1CCOCC1`: the INHIBITION stood at 69.3%. To `Cc1ccc(-c2nc(CCNCc3ccncc3)co2)cc1` belongs 49.6%; to `COc1cccc(C2CCCN2C(=O)CC2=CSC3=NCCCN23)c1` (stereo not drawn), -11.6%.

Take `Cn1ccc(C(=O)NCc2cccc(N3CCCCC3=O)c2)cc1=O`: the INHIBITION is reported as 45.9%.

For `Cc1cc(C(=O)N2CCCCC2c2nc3cc(F)ccc3[nH]2)nn1C` (stereo not drawn), the INHIBITION is given as 10.7%. To `N#Cc1cccc(CN2CCN(Cc3cscn3)CC2)c1` belongs 66.4%; to `CCO[C@@H]1CC[C@H]2[C@H]1OCCN2S(=O)(=O)C1CC1`, 2.59%; to `CCCn1nc2c(cc1=O)CN(c1ncnc3ccsc13)CC2`, 91.9%. As for `c1cnc(N2C[C@H]3CC[C@@H](C2)N(Cc2ccsc2)C3)nc1`, the figure is 15.7%. With `O=C(NC1CC1)N1CC[C@H]2[C@H]1CCN2c1ncccn1`, the INHIBITION worked out at -4.82%. As for `CC1c2ncc(Cn3cncn3)n2CCN1C(=O)N(C)C` (stereo not drawn), the figure is 49%; as for `Cc1ccc(F)c(S(=O)(=O)NCc2cccc(C(=O)N3CCCC3)c2)c1`, 17.5%. As for `COc1cc(C(=O)NCc2ccc3c(c2)CCCN3C)cc(OC)c1Br`, the figure is 34.7%.

Take `CCc1nc(CCNc2ccc(S(N)(=O)=O)cc2C#N)cs1`: the INHIBITION is given as 42.4%. Regarding `COc1ccc2c(c1)C(C(=O)N(C)CCc1scnc1C)CC(=O)N2` (stereo not drawn), the INHIBITION was 44.3%. To `Cc1[nH]ccc1C(=O)NCc1ncoc1C` belongs -17.3%.

Consider `Cc1cc(C)c(CNC(=O)N(C)Cc2cccc(C#N)c2)c(=O)[nH]1`, for which the INHIBITION is reported as -3.7%. As for `O=C(CCCc1ccccc1)Nc1cnc(N2CCOCC2)nc1`, the figure is -33.3%; as for `c1cnc(N2CCCC3(CCN(Cc4ccncc4)C3)C2)nc1` (stereo not drawn), 42.6%; as for `CCOc1ncccc1C(=O)N1CCCC1c1c(C)nn(C)c1OC` (stereo not drawn), 32.4%. To `O=C(O)CCCc1ccc2c(c1)CC(=O)N2` belongs 24.2%.
